Screening results: PubChem BioAssay, National Center for Advancing Translational Sciences (NCATS)
ClpP mod: qHTS Assay for Activators of ClpP; purified B. subtilis ClpP, FRET peptide cleavage, 20 min; Potency, µM (top dose mostly 57.5 µM), inactives show at the top dose activity change, negative = active; 340,000 tested, 1.9% active; AID 651965, 2013; active = well fitted falling curve with a large enough effect; inconclusive = small, poorly fitted or top-dose-only effect; inactive = no such curve, though single readings can be large or run the other way; also: potency is read from the fitted curve at half-maximal effect; the source files actives as falling curves though it sought activators and does not explain the sign; nearly all actives have a fitted effect of over 65% in size
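Purified B. subtilis ClpP, 10 microg/mL final in Tris/HCl pH8 with KCl, BSA, glycerol and Tween-20, cleaved an Abz/nitrotyrosine-quenched decapeptide. Fluorescence (ex 320, em 430) was read at 0 and 20 min at room temperature. Delta was normalized to 5.8 microM ADEP and DMSO/no-enzyme controls.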
TDP1 cell noCPT: qHTS for Inhibitors of human tyrosyl-DNA phosphodiesterase 1 (TDP1): qHTS in cells in absence of CPT. AID 686978, 2013. 420,000 tested, 15% active. DT40 Tdp1-/- hTDP1 cells, no CPT, ATP luminescence, 48 h. Potency, µM (series often up to 46.2 µM), inactives show top-dose activity change, negative = growth inhibition, hits mostly inhibitors; also: potency is read from the fitted curve at half-maximal effect; % is scaled to controls: 0 for no effect and ±100 for the full control effect; nearly all actives have a fitted effect of over 55% in size
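Luminescent ATP content (CellTiter-Glo) served as the growth readout. Knockout chicken DT40 cells expressing human TDP1 were exposed to compounds without camptothecin for a minimum 48 hr at 37 °C.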
D3 ag: agonists of human D3 dopamine receptor. D3R DiscoveRx beta-arrestin cells, luminescence, 90 min. max activation, %. 410,000 tested, 0.58% active. AID 652048; in the data active = max activation above about 30%; also: 0% is about no effect
Target sequence (P35462 whole entry, looked up): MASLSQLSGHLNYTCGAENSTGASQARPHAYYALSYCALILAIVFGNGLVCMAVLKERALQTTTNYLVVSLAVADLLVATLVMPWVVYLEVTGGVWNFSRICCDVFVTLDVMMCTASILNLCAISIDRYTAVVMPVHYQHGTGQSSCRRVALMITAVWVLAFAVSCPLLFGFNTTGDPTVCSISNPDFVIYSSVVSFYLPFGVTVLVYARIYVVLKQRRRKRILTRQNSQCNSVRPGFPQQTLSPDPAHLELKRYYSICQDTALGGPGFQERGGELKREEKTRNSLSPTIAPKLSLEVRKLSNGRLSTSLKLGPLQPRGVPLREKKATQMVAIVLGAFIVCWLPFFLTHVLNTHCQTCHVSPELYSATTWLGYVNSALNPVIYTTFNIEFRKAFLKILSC
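Agonist mode: compounds and dopamine controls were applied to plated cells for 90 min at 37 degrees C after an overnight attachment at 1500 cells/well. Luminescent read-out followed 30 - 60 minutes at room temperature with DiscoveRx detection reagent.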
TDP1 cell CPT: growth inhibition of DT40 Tdp1-/-;hTDP1 cells with camptothecin (screen for TDP1 inhibitors); Potency, µM (top dose mostly 46.2 µM), inactives show at the top dose activity change, negative = growth inhibition, usual class: inhibitors; 420,000 tested, 12% active; AID 686979; chicken DT40 Tdp1-/-;hTDP1 cells + 20 nM CPT, ATP luminescence, 48 h; also: potency is read from the fitted curve at half-maximal effect; % is scaled to controls: 0 for no effect and ±100 for the full control effect; nearly all actives have a fitted effect of over 55% in size
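Chicken DT40 Tdp1-/- cells stably complemented with human TDP1 were seeded at 400 cells/well in medium containing 20 nM camptothecin, exposed to pin-transferred compounds, and grown at 37 °C for at least 48 hr. Viability was read as ATP luminescence.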
DRD3 antagonist: blocks the human D3 dopamine receptor; D3R cells, DiscoveRx beta-arrestin luminescence, antagonist mode; active compounds read low; max response, negative = inhibition, %; P35462; 360,000 tested, 2.5% active; AID 652054; in the data active = max response below about -50%; inconclusive = no clear call, values can overlap the other calls; also: % is scaled to controls: 0 for no effect and ±100 for the full control effect
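Cells plated overnight at 1500 cells/well, then exposed to library compounds with dopamine controls for 90 minutes at 37 degrees C. DiscoveRx reagent added for 30–60 minutes at room temperature; luminescence read, quantitative HTS format.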
IL-1B inflam inh: inflammasome signaling inhibition, IL-1 beta readout | THP-1 LPS/ATP IL-1B secretion, AlphaLISA, 16 h; active compounds read low | activity change, % at 57.5 µM | 360,000 tested, 4.7% active | AID 743279; in the data active = activity change below about -50%; inconclusive = mostly about -30% to -49%; also: % is scaled to controls: 0 for no effect and ±100 for the full control effect
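Secreted IL-1B measured by AlphaLISA bead assay after 16 h compound exposure of THP-1 cells; compounds (final up to 57.5 uM) added 1 h before LPS (250 ng/mL) and ATP (1.25 mM) stimulation; lower signal means less secretion.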
Starred values were filed as active, the others as inactive; i = inactive; ? = inconclusive; / = no result given. Hits are enriched below; roughly 21% of the tested compounds scored in any of these assays. Unless noted, calls follow the shape of the dose curve; as a rule, active = well fitted inhibition curve with a large enough effect; inconclusive = small, poorly fitted or top-dose-only effect; inactive = flat fitted curve, though single readings scatter.

SMILES	ClpP mod	TDP1 cell noCPT	D3 ag	TDP1 cell CPT	DRD3 antagonist	IL-1B inflam inh
CN(CCC#N)c1ccc(/C=C(\C#N)c2ccccn2)cc1	1%	?	1	?	-1	-64*
CC(C)c1c(C(=O)NCc2ccccn2)cnn1-c1nccc(-c2ccccc2F)n1	/	-25%	/	?	/	/
N#Cc1ccc(-c2cccs2)nc1SCC(=O)Nc1cccc(C(F)(F)F)c1	4%	21µM*	2	?	/	/
COc1ccc(-c2cn3nc(N4CCCC(C(=O)Nc5cc(C)cc(C)c5)C4)sc3n2)cc1 (configuration not stated)	2%	8.2µM*	7	8.2µM*	/	/
Cc1ccc(-c2cc(C(=O)N3CCCC(C(F)(F)F)C3)c3ccccc3n2)o1 (configuration not stated)	16µM*	?	1	?	3	-1
O=C(Cc1ccc(F)cc1)NCc1ccc2c(c1)CCN2C(=O)c1ccc(F)cc1	1%	9.2µM*	5	?	/	/
COc1ccc(Nc2nc3c(S(=O)(=O)c4ccc(Br)cc4)nnn3c3ccsc23)c(OC)c1	1%	21µM*	-6	16µM*	/	/
CCCC1=C(C(=O)OCC)C(c2ccc(F)cc2)n2ncnc2N1 (configuration not stated)	1%	?	5	?	25	26
CCCCc1ccc(NC(=O)CSc2nc3ccccc3nc2N2CCOCC2)cc1	-5%	26µM*	11	?	/	/
COc1ccccc1-c1ccc([C@@H]2C[C@H]3[C@H](CON3C)CN2C(=O)c2ccco2)cc1	-1%	?	6	-12%	13	18
CCCCc1cc2c(cn1)=C(OC(=O)c1cnc3ccccc3n1)C(C)(OC(=O)CC)C(=O)C=2 (configuration not stated)	-1%	3%	3	-30%	11	37
COc1ccc(N2CCN(S(=O)(=O)c3ccc(F)c(C(=O)Nc4ccccc4Cl)c3)CC2)cc1	-1%	8.2µM*	8	7.3µM*	/	/
COc1cccc(OCc2nc3ccccc3n2Cc2ccccc2C)c1	-2%	12µM*	4	21µM*	/	/
Cn1c(=O)c2c(nc(CN3CCN(CCO)CC3)n2Cc2ccccc2Cl)n(C)c1=O	-1%	-2%	27	7%	14	-11
Cc1ccc(OCC(=O)N(C)CC(=O)Nc2ccc(Cl)c(C(F)(F)F)c2)c([N+](=O)[O-])n1	-2%	?	-12	?	-2	-19
COc1ccc(NS(=O)(=O)c2cc(NC(=O)c3cnc(C)cn3)ccc2N2CCCCC2)cc1	-4%	?	-1	?	-9	-9
COCCNC(=O)c1ccccc1NC(=O)c1nsc2ccccc12	-17%	?	-8	?	/	/
Cc1nc([N+](=O)[O-])c(Br)n1CC(=O)c1ccc2ccccc2c1	1%	21µM*	-11	21µM*	-29	-120*
O=C(NCC(=O)N1CCC2(CC1)NCCc1[nH]cnc12)c1cccc(Cl)c1	0%	6%	4	4%	12	1
COc1cccc(C(C(=O)NCc2ccccc2)N2CCN(CCN3CCOCC3)CC2)c1OC (configuration not stated)	-4%	-3%	0	-6%	3	0
COc1ccccc1N1CCN(C(=O)COc2cc(C)cc3oc(=O)cc(C)c23)CC1	?	21µM*	2	16µM*	-1	-8
Cn1c(-c2ccc(S(=O)(=O)N3CCCC3)cc2)csc1=Nc1ccc(Cl)c(Cl)c1	-8%	4.1µM*	-3	9.2µM*	/	/
COc1ccc(NC(=O)c2cc(S(=O)(=O)N3CCCCC3)cn2C)cc1Cl	0%	-26%	49*	-10%	/	/
O=C(COC(=O)c1nsc(Cl)c1Cl)NC1CCCCC1	/	-2%	-6	-1%	8	15
